Reference: the supplement of paper PMC3334620
Over roughly 33,000 sequences, “E-score (-0.5 to 0.5)” has its median near -0.017; the highest 2% begin near 0.3. What follows is part of a selection rich in the highest values, with near analogues and random picks from the rest.

Each sequence was assayed against T1, Sut1 (UniProt P53032) (assay: PBM E-score (8-mer binding enrichment) (E-score (-0.5 to 0.5)); higher = stronger / more preferred TF binding). Conditions: protein concentration: 200 nM; construct: GST-full length.
T1 sequence: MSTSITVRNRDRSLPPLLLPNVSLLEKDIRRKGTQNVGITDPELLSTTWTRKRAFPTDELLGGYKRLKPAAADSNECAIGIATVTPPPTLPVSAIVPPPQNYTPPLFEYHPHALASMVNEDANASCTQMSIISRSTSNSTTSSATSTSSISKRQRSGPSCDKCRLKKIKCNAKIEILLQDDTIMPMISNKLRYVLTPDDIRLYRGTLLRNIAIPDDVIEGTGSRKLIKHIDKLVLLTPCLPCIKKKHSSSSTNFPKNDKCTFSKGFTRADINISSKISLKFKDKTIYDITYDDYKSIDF
Procedure, shortened: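 Each ungapped eight-base word and its reverse complement, pooled, received an E-score from the Universal PBM Analysis Suite. Underlying scans, normalised with masliner, recorded fluorescent anti-GST bound to GST-tagged yeast transcription factors. These were applied at about 100-200 nM to universal all-10-mer Agilent arrays double-stranded by primer extension.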

Row | Sequence | PBM E-score
1 | GCTAAAGC | -0.0213
2 | TATAACAA | 0.319
3 | TCCGGGAA | 0.356
4 | GACTTATA | 0.326
5 | CAGGTCCA | -0.231
6 | AAGGTCCT | -0.239
7 | CAATAAAA | 0.136
8 | GGGTTAAC | 0.0764
9 | AAAACGGA | 0.244
10 | GCGGCCCA | 0.00935
11 | AGTAGACC | -0.172
12 | TAAATAGA | 0.0796
13 | ACACCGGC | 0.0168
14 | ATTACTCC | 0.318
15 | CGGAGTAG | 0.49
16 | ACTAAAAA | 0.353
17 | AGAATGTC | -0.0101
18 | GACGCTAC | -0.101
19 | GATATTGA | 0.234
20 | CCCTGCTC | -0.0773
21 | GACCGTAA | -0.0628
22 | CGGTGAGA | 0.0413
23 | AGAAATGC | 0.048
24 | AAATTCCA | 0.241

Row | Sequence | PBM E-score
25 | AAGATCAA | 0.0587
26 | AATTTAAC | 0.255
27 | GCCTGTCC | -0.154
28 | ACTTATAG | 0.0142
29 | GCAGGGAA | 0.0261
30 | CTAAGTCC | 0.114
31 | CAGAGTCA | -0.379
32 | GCCAAGCC | -0.0191
33 | GAAATTAA | 0.333
34 | ACAGAACG | -0.0202
35 | GTTAGTCA | -0.0461
36 | ACACTTAC | 0.0992
37 | GAAGCGAC | -0.0313
38 | CGAGCGTC | -0.241
39 | AGAGTAGA | 0.163
40 | ATTCCGGG | 0.295
41 | CTTATATA | 0.334
42 | GATCGGAC | 0.367
43 | AATCCGGG | 0.103
44 | ATGCCATC | 0.0993
45 | CTTCCGAA | 0.233
46 | CTAATAAA | 0.197
47 | GGAAGTCC | 0.159
48 | TCTTCTAA | 0.188

Row | Sequence | PBM E-score
49 | CCCGAAAA | 0.177
50 | CAACCGGC | -0.0694
51 | GTATATAC | 0.316
52 | AATTTCGG | 0.242
53 | CCTTCAGA | -0.0889
54 | CCAGGATC | -0.201
55 | CCCGTGCC | -0.126
56 | AGAATACA | 0.117
57 | CGTTGCAG | -0.136
58 | AAGCTTAT | 0.0714
59 | ACGGAAAC | 0.0512
60 | GCCGTTAA | 0.092
61 | AAAGTGAA | 0.191
62 | ACTCGGAG | 0.399
63 | AACCCCGG | 0.438
64 | ATAAACTC | 0.315
65 | CATGTCCG | 0.382
66 | GGAATGAA | 0.166
67 | ATTATTTC | 0.306
68 | ACAAGCAG | 0.0716
69 | CACTAACG | -0.17
70 | GCTCGGAC | 0.365
71 | ACAGGAGA | -0.137
72 | ACCAACCC | -0.212

Row | Sequence | PBM E-score
73 | TACAGGCA | 0.085
74 | GTGACGAA | -0.0161
75 | CTGGATTA | 0.0735
76 | AAATCGGT | 0.0195
77 | AAGACTAA | 0.0716
78 | ACACCGCA | 0.0401
79 | TTCCGAAA | 0.291
80 | CACCCACG | -0.0788
81 | CGGAAATC | 0.212
82 | CGGAGCTA | 0.385
83 | GATACGGC | -0.104
84 | GTCCGTTA | 0.376
85 | AGTCCCAG | -0.199
86 | ATTCGGAA | 0.262
87 | AAACGGAG | 0.37
88 | TTATCCAA | 0.3
89 | CCAACTCG | -0.141
90 | AGAGTTCA | -0.0646
91 | CATGAAGC | -0.0952
92 | CAGTGGTC | -0.165
93 | TGTCGGAA | 0.218
94 | AGTCTCCA | -0.229
